Several values for one entry are separate records, joined by “and”; a condition that tells them apart may be missing. Equal entries are not always repeated. Inconclusive results are not listed. Activity calls are given as the source filed them. Unless noted, calls come from the whole dose curve.
Legend:
[1] = qHTS Assay for Lipid Storage Modulators (AID 1519); settings: Drosophila S3 cells, BODIPY lipid droplet/cell ratio, laser cytometry, cells loaded with oleic acid; for activity change, negative = inhibition: % is set by controls: 0 for no effect and ±100 for the full control effect
Summary of the method: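 Cells seeded at 5,000 per well were treated with compounds over a concentration series and loaded with oleic acid (400 uM, as added). Lipid droplet fluorescence (488 nm excitation, 500-530 nm channel) was read by laser-scanning cytometry and normalized to 20 uM Triacsin C.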

[2] = target: DNA repair nuclease/redox regulator APEX1 (Homo sapiens) (UniProt P27695); assay: qHTS Validation Assay for Inhibitors of the Human Apurinic/apyrimidinic Endonuclease 1 (APE1) (AID 1705; active = well fitted curve in the direction sought with a large enough effect; an effect the other way counts as inactive or inconclusive;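 note: TAMRA fluorescence gain over two minutes as APE1 cuts a quenched THF abasic duplex; % is set by controls: 0 for no effect and ±100 for the full control effect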); settings: purified APE1 endonuclease activity, fluorescence, titration; series mostly up to 57.1 µM
Sequence of DNA repair nuclease/redox regulator APEX1 (Homo sapiens) (P27695 whole entry, looked up): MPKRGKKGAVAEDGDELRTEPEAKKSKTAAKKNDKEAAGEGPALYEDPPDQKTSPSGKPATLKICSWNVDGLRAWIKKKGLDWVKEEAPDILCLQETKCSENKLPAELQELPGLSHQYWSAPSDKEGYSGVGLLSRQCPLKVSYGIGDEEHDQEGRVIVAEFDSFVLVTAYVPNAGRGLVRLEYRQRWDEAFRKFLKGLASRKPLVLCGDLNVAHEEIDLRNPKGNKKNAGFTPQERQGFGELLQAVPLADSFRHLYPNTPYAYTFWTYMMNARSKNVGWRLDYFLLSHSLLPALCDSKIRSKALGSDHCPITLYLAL
Summary of the method: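 Activity read as rising fluorescence (598 nm emission, 525 nm excitation) from incision of a TAMRA/BHQ-2 duplex carrying a THF abasic site (50 nM). Compound and enzyme sat 15 min at RT before substrate start; signal change between first and third 60-s reads.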

[3] = Counterscreen for APE1 Inhibitors: Fluorescent Dye Displacement Validation Assay (AID 1707; active = well fitted curve in the direction sought with a large enough effect; an effect the other way counts as inactive or inconclusive;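 note: plate controls were ThO with dsDNA and no compound for no effect and ThO without dsDNA for full effect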); settings: fluorescent dye displacement from DNA; series mostly up to 57.1 µM
Summary of the method: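 Loss of Thiazole Orange fluorescence marks promiscuous DNA binders. The dye (250 nM) is mixed with 50 nM abasic-site dsDNA in pH7.5 Tris buffer containing MgCl2, then compounds are added and emission is read once.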

[4] = target: Endonuclease 4 (Escherichia coli (strain K12)) (UniProt P0A6C1); assay: Counterscreen for APE1 Inhibitors: qHTS Validation Assay for Inhibitors of Endonuclease IV (AID 1708; active = well fitted curve in the direction sought with a large enough effect; an effect the other way counts as inactive or inconclusive; note: % is set by controls: 0 for no effect and ±100 for the full control effect); settings: E. coli endonuclease IV, DNA cleavage fluorescence; series mostly up to 57.1 µM
Summary of the method: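 Enzyme (2 nM) + compound, 15 min RT; add 50 nM TAMRA/BHQ-2 THF-site dsDNA; kinetic read ex525/em598, 3 reads/60 s; activity = read 3 − read 1. Buffer Tris pH 7.5, 50 mM NaCl, 2 mM MgCl2, DTT, Tween-20.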

[5] = qHTS for differential inhibitors of proliferation of Plasmodium falciparum line 7G8 (AID 1815; active = well fitted curve in the direction sought with a large enough effect; an effect the other way counts as inactive or inconclusive;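 note: parasite growth measured after three days of incubation; plate controls were vehicle wells for no effect and reference inhibitor wells for full effect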); settings: Plasmodium falciparum 7G8 proliferation inhibition; series mostly up to 28.7 µM
[6] = qHTS for differential inhibitors of proliferation of Plasmodium falciparum line GB4 (AID 1816; active = well fitted curve in the direction sought with a large enough effect; an effect the other way counts as inactive or inconclusive;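 note: parasite growth measured after 72 h incubation; 0% = vehicle DMSO and -100% = reference inhibitor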); settings: series mostly up to 28.7 µM
[7] = qHTS for differential inhibitors of proliferation of Plasmodium falciparum line 3D7 (AID 1876; active = well fitted curve in the direction sought with a large enough effect; an effect the other way counts as inactive or inconclusive;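 note: parasite growth measured after three days of culture; 0% = vehicle wells and -100% = reference inhibitor wells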); settings: P. falciparum 3D7 proliferation inhibition; series mostly up to 28.7 µM
[8] = qHTS for differential inhibitors of proliferation of Plasmodium falciparum line D10 (AID 1877; active = well fitted curve in the direction sought with a large enough effect; an effect the other way counts as inactive or inconclusive;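 note: parasites grown with compound for 72 h before DNA staining; plate controls were vehicle wells for no effect and reference inhibitor wells for full effect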); settings: series mostly up to 28.7 µM
[9] = qHTS for differential inhibitors of proliferation of Plasmodium falciparum line Dd2 (AID 1882; active = well fitted curve in the direction sought with a large enough effect; an effect the other way counts as inactive or inconclusive;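 note: plate controls were DMSO vehicle for no effect and 0.29 µM artemisinin for full effect; nearly all actives have a fitted effect of over 65% in size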); settings: series mostly up to 28.7 µM
Summary of the method: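 SYBR Green DNA fluorescence (ex 485, em 535 nm) after overnight lysis quantifies parasite growth; compound exposure lasted 72 h at 37 C on infected red cells at 2.5% hematocrit, 0.3% parasitemia (final). Artemisinin 0.29 uM and vehicle wells define normalization.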

[10] = qHTS for differential inhibitors of proliferation of Plasmodium falciparum line W2 (AID 1883; active = well fitted curve in the direction sought with a large enough effect; an effect the other way counts as inactive or inconclusive;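 note: parasites grown with compound for 72 h before lysis and staining; 0% = vehicle wells and -100% = control inhibitor wells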); settings: series mostly up to 28.7 µM
[11] = measured here: cell count channel max response
[12] = measured here: lipid channel max response

Q: For `CCNC(=O)[C@H]1O[C@@H](n2cnc3c(N)nc(NCCc4ccc(CCC(=O)O)cc4)nc32)[C@H](O)[C@H]1O`, which activity change, negative = inhibition ([1]; at 57.5 µM (top of the series)) is on record?
A: Its activity change, negative = inhibition is -1.93% (inactive).

Q: What about the max response [1, 11] of the same compound?
A: Its max response is -4.53%.

Q: What about the max response [1, 12] of the same compound?
A: The max response was -7.25%.

Q: And the outcome [2]?
A: The outcome was “inactive”.

Q: And the outcome [3]?
A: The outcome was “inactive”.

Q: What about the outcome [4] of the same compound?
A: The outcome was “inactive”.

Q: What about the outcome [5] of the same compound?
A: The outcome was “inactive”.

Q: And the outcome [6]?
A: The outcome was “inactive”.

Q: What about the outcome [7] of the same compound?
A: The outcome was “inactive”.

Q: And the outcome [8]?
A: Its outcome is “inactive”.

Q: And the outcome [9]?
A: The outcome was “inactive”.

Q: And the outcome [10]?
A: The outcome was “inactive”.

Q: For `C=C1c2cccc(O)c2C(O)=C2C(=O)[C@@]3(O)C(O)=C(C(N)=O)C(=O)[C@@H](N(C)C)[C@@H]3[C@@H](O)[C@H]12`, which activity change, negative = inhibition ([1]; at 25.7 µM (top of the series)) is on record?
A: The activity change, negative = inhibition was 1.55% (inactive).

Q: And the max response [1, 11]?
A: The max response was -8.47%.

Q: And the max response [1, 12]?
A: Its max response is -6.76%.

Q: Which activity change, negative = inhibition ([1]; at 57.5 µM (top of the series)) does the source give for `CC(NCCc1ccc(O)cc1)C(O)c1ccc(O)cc1` (stereo not given) here?
A: The activity change, negative = inhibition was 2.67% (inactive).

Q: What about the max response [1, 11] of the same compound?
A: Its max response is 13.6%.

Q: And the max response [1, 12]?
A: Its max response is 20%.

Q: For `CN[C@H]1[C@@H](O[C@@H]2[C@H](O[C@@H]3[C@@H](O)[C@@H](O)[C@@H](N=C(N)N)[C@@H](O)[C@@H]3N=C(N)N)O[C@H](C)[C@@]2(O)C=O)O[C@@H](CO)[C@@H](O)[C@H]1O`, which activity change, negative = inhibition ([1]; at 25.7 µM (top of the series)) is on record?
A: The activity change, negative = inhibition was -5.41% (inactive).

Q: And the max response [1, 11]?
A: The max response was 12.5%.

Q: What about the max response [1, 12] of the same compound?
A: Its max response is 7.05%.

Q: What does the source list for `OC(c1cc(C(F)(F)F)nc2c(C(F)(F)F)cccc12)C1CCCCN1` (stereo not given)?
A: activity change, negative = inhibition ([1]; at 57.5 µM (top of the series)): 2.49% (inactive); max response [1, 11]: 6.15%; max response [1, 12]: 10.3%

Q: For `NCC1CCC(C(=O)O)CC1` (stereo not given), which activity change, negative = inhibition ([1]; at 25.7 µM (top of the series)) is on record?
A: Its activity change, negative = inhibition is -1.26% (inactive).

Q: What about the activity change, negative = inhibition ([1]; at 57.5 µM (top of the series)) of the same compound?
A: The activity change, negative = inhibition was 6.78% (inactive).

Q: And the max response [1, 11]?
A: Its max response is -0.272% and 28.1%.

Q: And the max response [1, 12]?
A: Its max response is -2.41% and 39.3%.

Q: What does the source list for `COc1ccc2ccc(=O)oc2c1CC=C(C)C`?
A: activity change, negative = inhibition ([1]; at 57.5 µM (top of the series)): 9.52% (inactive); max response [1, 11]: 4.48%; max response [1, 12]: 16.7%

Q: Which activity change, negative = inhibition ([1]; at 25.7 µM (top of the series)) does the source give for `NS(=O)(=O)c1cc(Cl)c(Cl)c(S(N)(=O)=O)c1` here?
A: The activity change, negative = inhibition was -3.46% (inactive).

Q: And the max response [1, 11]?
A: The max response was -9.93%.

Q: What about the max response [1, 12] of the same compound?
A: The max response was -12.7%.

Q: For `CCC(c1ccc(O)cc1)C(CC)c1ccc(O)cc1` (stereo not given), which activity change, negative = inhibition ([1]; at 57.5 µM (top of the series)) is on record?
A: The activity change, negative = inhibition was 9.03% (inactive).

Q: What about the max response [1, 11] of the same compound?
A: The max response was 10.5%.

Q: What about the max response [1, 12] of the same compound?
A: Its max response is 25.1%.

Q: For `CC1(C)OC2CC3C4CC(F)C5=CC(=O)C=CC5(C)C4C(O)CC3(C)[C@]2(C(=O)CO)O1` (stereo not given in full), which activity change, negative = inhibition ([1]; at 57.5 µM (top of the series)) is on record?
A: The activity change, negative = inhibition was 6.59% (inactive).

Q: And the max response [1, 11]?
A: Its max response is 10.6%.

Q: And the max response [1, 12]?
A: Its max response is 23.9%.
